We go through 48 compounds from PubChem BioAssay AID1259418 (Broad Institute, 2018).

The whole screen tested about 3,400 compounds, of which about 840 (25%) were called active. Not shown: some 11% with an inconclusive outcome. These entries were drawn from the full list. Potency and affinity values are given separately. A number with no mark means an inactive call.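 How the source made its calls: active means fitted half-maximal concentration of signal decrease at or below twice the sample's top tested concentration; inconclusive means flat curve between -70 and -30 percent, or poor fit; inactive means flat within 30 percent, signal rise, or potency above limit.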

This experiment can be described thus: T. gondii growth inhibition with IFN-gamma, dose response, cell-based, ME49Luc, HeLa, luciferase, 72 h (AID 1259418). As to conditions: T. gondii ME49Luc in IFN-y HeLa, hits give low values, -100% = high-dose IFN-γ control wells; at 19.5 µM unless noted.
As to `COc1cccc(C(=O)N2CCC3(CC2)Nc2ccc(Cl)cc2-n2cccc23)c1`, the max activity was 7.04% [at 10 µM].

Consider `Cc1cccc(OCC(=O)N2CCC(C(=O)NCCc3csc(-c4ccccc4)n3)CC2)c1`, for which the max activity is 9.91%.

Turning to `CCc1cnc(N2CCc3cc(C(=O)NCC4CC4)c(N(C)C)nc3CC2)nc1`, the max activity is -14.2% [at 2.6 µM].

Regarding `CN(C)C(=O)c1cc2c(nc1NCC1CC1)CCN(Cc1ccccn1)CC2`, the max activity is 32.5%.

As to `COc1ccc(C(=O)N2CCC3(CC2)Nc2ccc(Cl)cc2-n2cccc23)cc1OC`, the max activity is 9.68% [at 0.68 µM].

With `O=C(Nc1ccc(-c2nc(-c3ccccc3)co2)cc1)C1CCCCC1`, the max activity is 11.6% [at 10 µM].

Turning to `CCc1ccc(-c2noc(-c3nnn(Cc4nc(-c5ccccc5OC)oc4C)c3C)n2)cc1`, the max activity is 11.7% [at 1.35 µM].

With `Cc1cccc(OCC(=O)N2CCC[C@@H]2C(=O)NCCc2csc(-c3ccccc3)n2)c1`, the max activity is 9.84% [at 2.6 µM].

As for `COCC(=O)N1CC(=O)N2[C@H](CO)[C@@H](c3ccc(C#CC4CC4)cc3)[C@@H]2C1`, the max activity was 39.9%.

As for `COCC(=O)N1CC(=O)N2[C@H](CO)[C@H](c3ccc(C#CC4CC4)cc3)[C@@H]2C1`, the max activity was 43.4%.

Take `O=C(Cc1cccnc1)N1CC(=O)N2[C@@H](CO)[C@H](c3ccc(C#CC4CCCCC4)cc3)[C@@H]2C1`: the max activity was 14.3% [at 10 µM].

As to `Cc1ccc(-c2noc(-c3nnn(Cc4nc(-c5ccccc5)oc4C)c3C)n2)cc1C`, the max activity was 6.16%.

For `O=C(Cc1cccs1)N1CCC2(CC1)Nc1cc(F)ccc1-n1cccc12`, the max activity was 7.4% [at 2.6 µM].

On to `Cc1cccc(S(=O)(=O)N2CCC(C(=O)NCCc3csc(C)n3)CC2)c1`, for which the max activity was -8.91%.

`COc1ccccc1-c1nc(Cn2nnc(-c3nc(-c4cccc(OC)c4OC)no3)c2C)c(C)o1`: the max activity is -11.2%.

With `Cc1ccc(-c2noc(-c3nnn(Cc4nc(-c5ccccc5)oc4C)c3C)n2)cc1`, the max activity was 8.04%.

Turning to `O=C(Nc1ccc(-c2nc(-c3ccccc3)co2)cc1)Nc1ccc(F)c(Cl)c1`, the max activity is 15.9%.

Regarding `CC(C)CNC(=O)C1Cn2ccnc2C2(CCN(c3ncccn3)CC2)O1` (stereo not drawn), the max activity was 47.8%.

Take `Cc1cccc(-c2nc(Cn3nnc(-c4nc(-c5cccc(Br)c5)no4)c3C)c(C)o2)c1`: the max activity was 7% [at 0.68 µM].

As for `COCCNC1=NCCNC12CCN(S(=O)(=O)c1ccc(C(C)C)cc1)CC2`, the max activity is -6.8% [at 1.35 µM].

Take `CC(C)c1ccc(S(=O)(=O)N2CCC3(CC2)NCCN=C3NCc2ccc(F)cc2)cc1`: the max activity was -13.4% [at 10 µM].

`COc1ccccc1CCC(=O)Nc1ccc2c(c1)CCC(=O)N2C`: the max activity is -10.7% [at 0.16 µM].

Regarding `O=C1CCc2cc(NC(=O)c3cncc(Br)c3)ccc2N1`, the max activity was 4.53% [at 0.68 µM].

For `Cc1cccc(NC(=O)Nc2ccc(-c3nc(-c4cc(C)ccc4C)co3)cc2)c1`, the max activity was 6.67%.

In the case of `CC(C)CC#Cc1ccc([C@@H]2[C@H]3CN(C(=O)Nc4cc(F)ccc4F)CC(=O)N3[C@H]2CO)cc1`, the max activity is 2.95% [at 0.16 µM].

In the case of `Cc1oc(-c2ccccc2)nc1Cn1nnc(-c2nc(-c3cccc(C(F)(F)F)c3)no2)c1C`, the max activity is -10.4% [at 0.35 µM].

`CCC(C(=O)N1CCC2(CC1)Nc1cc(OC)ccc1-n1cccc12)c1ccccc1` (stereo not drawn): the max activity was 9.09% [at 0.35 µM].

For `O=C(CC1N=C2c3ccccc3N=C(SCc3ccc(F)cc3)N2C1=O)NCc1ccccc1` (stereo not drawn), the max activity is 12.9% [at 10 µM].

For the compound `O=C(CCC1N=C2c3ccccc3N=C(SCc3cccc(F)c3)N2C1=O)NCCc1ccccc1` (stereo not drawn), the max activity is 28.7%.

With `O=C(CC1N=C2c3ccccc3N=C(SCc3cccc(F)c3)N2C1=O)NCc1ccc(F)cc1` (stereo not drawn), the max activity is 31.4% [at 2.6 µM].

On to `COc1ccccc1CNC(=O)CCC1N=C2c3ccccc3N=C(SCc3ccc(C)cc3)N2C1=O` (stereo not drawn), for which the max activity is 16.9% [at 0.16 µM].

Take `CCOC(=O)CSC1=Nc2ccccc2C2=NC(CCC(=O)NCCc3ccccc3)C(=O)N12` (stereo not drawn): the max activity is 12.5%.

As to `N#CCSC1=Nc2ccccc2C2=NC(CCC(=O)NCCc3ccccc3)C(=O)N12` (stereo not drawn), the max activity was 23.8% [at 0.16 µM].

Regarding `CN(C)Cc1noc2c1CN(Cc1nccn1C)CC2`, the max activity was 50.1%.

For `COc1cc(NC(=O)CN2CCC3(CC2)N=C(c2cccc(C)c2)C(=O)N3)cc(OC)c1`, the max activity is -9.06% [at 2.6 µM].

Consider `Cc1ccc(-c2nc(Cn3nnc(-c4nc(-c5ccc6c(c5)OCO6)no4)c3C)c(C)o2)cc1`, for which the max activity is 17.5% [at 0.68 µM].

`COc1cc(OC)cc(C(=O)N2CCC3(CC2)Nc2ccc(Cl)cc2-n2cccc23)c1`: the max activity was -6.3% [at 5 µM].

For the compound `COc1ccccc1N1CCN(c2nc(-c3ccc(Cl)cc3)nc3ccccc23)CC1`, the max activity was 8.55% [at 5 µM].

Consider `Cc1noc(C)c1C1CCCN1C(=O)Cn1nc(C(F)(F)F)cc1C` (stereo not drawn), for which the max activity was -9.96% [at 0.35 µM].

Take `Clc1ccc(-c2nc(N3CCC4(CC3)OCCO4)c3ccccc3n2)cc1`: the max activity was -8.6% [at 10 µM].

For the compound `COc1ccc(-c2nc(N3CCN(c4ccccc4)CC3)c3ccccc3n2)cc1`, the max activity was 18.5%.

`COc1ccc(-c2nc(N3CCN(c4ccc(OC)cc4)CC3)c3ccccc3n2)cc1`: the max activity is 51.6%.

Regarding `COc1ccc(-c2nc(N3CCCCCC3)c3ccccc3n2)cc1`, the max activity is 11.2% [at 0.16 µM].

Consider `COc1ccc(-c2nc(N3CCC(N4CCCCC4)CC3)c3ccccc3n2)cc1`, for which the max activity is -13.2% [at 10 µM].

On to `COc1ccc(-c2nc(N3CCCC3)c3ccccc3n2)cc1`, for which the max activity was -15.5% [at 2.6 µM].

As for `COc1ccc(-c2nc(N3CCN(Cc4ccccc4)CC3)c3ccccc3n2)cc1`, the max activity was 20.1%.

With `COc1ccc(-c2nc(N3CCCCC3)c3ccccc3n2)cc1`, the max activity is 24.4%.

In the case of `CCc1ccc(C(=O)N2CCC3(CC2)Nc2cc(OC)ccc2-n2cccc23)cc1`, the max activity is 8.15% [at 0.68 µM].
